Results reported in PubChem BioAssay AID1159580 (chemical genetic matrix, 2015).
“And” between values parts separate entries of the source, which are not always exact repeats. Equal entries are not always repeated. Among all 5,500 compounds or so, about 2,000 (36%) were called active. Roughly 18% stayed inconclusive and do not appear here. Rule as the data show it: active = normalized growth mostly below about 0.91 (no sharp cut-off); inconclusive = no clear call, values can overlap the other calls; inactive = mostly above about 0.92. Some of the results follow.

Assay: chemical genetic growth profiling, strain panel (AID 1159580);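 also: tested at 20 µM; growth read once vehicle control cultures reached saturation at 30 °C; 1 = growth at the plate median or of vehicle wells; lower values mean less growth of the strain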
Conditions: growth OD

Measured: normalized growth

CC(C)NCC(O)c1ccc(O)c(O)c1 (stereo not given)
inactive: S. cerevisiae deletion strains, locus YJR075W, strain HOC1, stronger effect = lower value 1.01 and 1.02 | S. cerevisiae deletion strains, locus YKL009W, strain mrt4, stronger effect = lower value 0.979 | S. cerevisiae deletion strains, locus YKL068W, stronger effect = lower value 0.994 | S. cerevisiae deletion strains, locus YKL085W, strain MDH1 (second series), stronger effect = lower value 0.994 | S. cerevisiae deletion strains, locus YKL085W, strain MDH1, stronger effect = lower value 0.994 | S. cerevisiae deletion strains, locus YKL160W, strain elf1, stronger effect = lower value 0.966 | S. cerevisiae deletion strains, locus YKL190W, strain CNB1, stronger effect = lower value 0.996 | S. cerevisiae deletion strains, locus YKR001C, strain vps1, stronger effect = lower value 0.985 | S. cerevisiae deletion strains, locus YKR026C, strain gcn3, stronger effect = lower value 0.991 | S. cerevisiae deletion strains, locus YKR091W, strain srl3, stronger effect = lower value 0.996 | S. cerevisiae deletion strains, locus YLL001W, strain dnm1, stronger effect = lower value 0.955 | S. cerevisiae deletion strains, locus YLL026W, stronger effect = lower value 0.997 | S. cerevisiae deletion strains, locus YLL041C, strain sdh2, stronger effect = lower value 0.99 | S. cerevisiae deletion strains, locus YLR027C, strain aat2, stronger effect = lower value 1 | S. cerevisiae deletion strains, locus YLR039C, strain RIC1, stronger effect = lower value 1.08 | S. cerevisiae deletion strains, locus YLR058C, strain SHM2, stronger effect = lower value 1.01 | S. cerevisiae deletion strains, locus YLR102C, strain apc9, stronger effect = lower value 1 | S. cerevisiae deletion strains, locus YLR113W, strain HOG1, stronger effect = lower value 0.97 | S. cerevisiae deletion strains, locus YLR221C, strain rsa3, stronger effect = lower value 0.949 | S. cerevisiae deletion strains, locus YLR258W, strain gsy2, stronger effect = lower value 0.979 | S. cerevisiae deletion strains, locus YLR262C, strain YPT6 (second series), stronger effect = lower value 0.954 | S. cerevisiae deletion strains, locus YLR262C, strain YPT6, stronger effect = lower value 1.01 | S. cerevisiae deletion strains, locus YLR268W, strain sec22, stronger effect = lower value 1 | S. cerevisiae deletion strains, locus YLR320W, strain mms22, stronger effect = lower value 0.962 | S. cerevisiae deletion strains, locus YLR330W, strain CHS5, stronger effect = lower value 1.02 | S. cerevisiae deletion strains, locus YLR342W, strain FKS1 (second series), stronger effect = lower value 1.01 | S. cerevisiae deletion strains, locus YLR342W, strain FKS1, stronger effect = lower value 0.991 | S. cerevisiae deletion strains, locus YLR357W, strain rsc2, stronger effect = lower value 0.959 | S. cerevisiae deletion strains, locus YLR370C, strain arc18, stronger effect = lower value 0.977 | S. cerevisiae deletion strains, locus YLR371W, strain rom2, stronger effect = lower value 0.998 | S. cerevisiae deletion strains, locus YLR384C, strain iki3, stronger effect = lower value 0.996 | S. cerevisiae deletion strains, locus YLR418C, strain cdc73, stronger effect = lower value 0.986 | S. cerevisiae deletion strains, locus YML016C, strain PPZ1, stronger effect = lower value 1.01 | S. cerevisiae deletion strains, locus YML032C, strain rad52, stronger effect = lower value 0.989 | S. cerevisiae deletion strains, locus YML120C, strain ndi1, stronger effect = lower value 0.966 | S. cerevisiae deletion strains, locus YML124C, strain tub3, stronger effect = lower value 1 | S. cerevisiae deletion strains, locus YMR058W, strain fet3, stronger effect = lower value 0.991 | S. cerevisiae deletion strains, locus YMR078C, strain ctf18, stronger effect = lower value 1.01 | S. cerevisiae deletion strains, locus YMR125W, strain sto1, stronger effect = lower value 0.98 | S. cerevisiae deletion strains, locus YMR129W, stronger effect = lower value 0.991 | S. cerevisiae deletion strains, locus YMR205C, strain PFK2, stronger effect = lower value 0.971 | S. cerevisiae deletion strains, locus YMR223W, strain ubp8, stronger effect = lower value 0.99 | S. cerevisiae deletion strains, locus YMR231W, strain pep5, stronger effect = lower value 0.999 | S. cerevisiae deletion strains, locus YMR307W, strain GAS1, stronger effect = lower value 0.937 and 1.01 | S. cerevisiae deletion strains, locus YNL067W, strain RPL9B, stronger effect = lower value 1.01 | S. cerevisiae deletion strains, locus YNL071W, strain lat1, stronger effect = lower value 0.995 | S. cerevisiae deletion strains, locus YNL128W, strain TEP1, stronger effect = lower value 0.973 | S. cerevisiae deletion strains, locus YNL153C, strain GIM3, stronger effect = lower value 1 | S. cerevisiae deletion strains, locus YNL175C, strain NOP13, stronger effect = lower value 1.01 and 0.97 | S. cerevisiae deletion strains, locus YNL183C, strain NPR1, stronger effect = lower value 0.957 | S. cerevisiae deletion strains, locus YNL197C, strain WHI3, stronger effect = lower value 1.02 and 0.975 | S. cerevisiae deletion strains, locus YNL209W, strain ssb2, stronger effect = lower value 0.989 | S. cerevisiae deletion strains, locus YNL224C, strain SQS1, stronger effect = lower value 1 and 0.985 | S. cerevisiae deletion strains, locus YNL233W, strain BNI4, stronger effect = lower value 1.01 | S. cerevisiae deletion strains, locus YNL248C, strain rpa49, stronger effect = lower value 0.981 | S. cerevisiae deletion strains, locus YNL250W, strain rad50, stronger effect = lower value 0.985 | S. cerevisiae deletion strains, locus YNL271C, strain bni1, stronger effect = lower value 1 | S. cerevisiae deletion strains, locus YNL298W, strain CLA4, stronger effect = lower value 0.998 | S. cerevisiae deletion strains, locus YNL307C, strain MCK1, stronger effect = lower value 0.998 | S. cerevisiae deletion strains, locus YNL322C, strain KRE1 (second series), stronger effect = lower value 0.988 | S. cerevisiae deletion strains, locus YNL322C, strain KRE1, stronger effect = lower value 1.01 and 1 | S. cerevisiae deletion strains, locus YNR049C, strain mso1, stronger effect = lower value 0.995 | S. cerevisiae deletion strains, locus YNR052C, strain pop2, stronger effect = lower value 1 | S. cerevisiae deletion strains, locus YOL006C, strain TOP1, stronger effect = lower value 1.01 | S. cerevisiae deletion strains, locus YOL012C, strain htz1 0.826 | S. cerevisiae deletion strains, locus YOL147C, strain pex11, stronger effect = lower value 1 | S. cerevisiae deletion strains, locus YOR001W, strain rrp6, stronger effect = lower value 0.991 | S. cerevisiae deletion strains, locus YOR061W, strain CKA2, stronger effect = lower value 1.01 | S. cerevisiae deletion strains, locus YOR069W, strain VPS5, stronger effect = lower value 1.01 | S. cerevisiae deletion strains, locus YOR070C, strain gyp1, stronger effect = lower value 0.985 | S. cerevisiae deletion strains, locus YOR080W, strain dia2, stronger effect = lower value 0.992 | S. cerevisiae deletion strains, locus YOR083W, strain WHI5 (second series), stronger effect = lower value 0.998 and 0.969 | S. cerevisiae deletion strains, locus YOR083W, strain WHI5, stronger effect = lower value 0.981 | S. cerevisiae deletion strains, locus YOR106W, strain vam3, stronger effect = lower value 0.953 | S. cerevisiae deletion strains, locus YOR136W, strain idh2, stronger effect = lower value 0.997 | S. cerevisiae deletion strains, locus YOR144C, strain elg1, stronger effect = lower value 1 | S. cerevisiae deletion strains, locus YOR184W, strain ser1, stronger effect = lower value 1.01 | S. cerevisiae deletion strains, locus YOR231W, strain MKK1, stronger effect = lower value 0.952 | S. cerevisiae deletion strains, locus YOR265W, strain rbl2, stronger effect = lower value 0.996 | S. cerevisiae deletion strains, locus YOR270C, strain vph1, stronger effect = lower value 0.995 | S. cerevisiae deletion strains, locus YOR290C, strain snf2, stronger effect = lower value 0.939 | S. cerevisiae deletion strains, locus YOR316C, strain cot1, stronger effect = lower value 1.01 | S. cerevisiae deletion strains, locus YPL051W, strain arl3, stronger effect = lower value 0.967 | S. cerevisiae deletion strains, locus YPL055C, strain LGE1, stronger effect = lower value 1.01 | S. cerevisiae deletion strains, locus YPL078C, strain atp4, stronger effect = lower value 0.983 | S. cerevisiae deletion strains, locus YPL106C, strain sse1, stronger effect = lower value 0.929 | S. cerevisiae deletion strains, locus YPL240C, strain hsp82, stronger effect = lower value 0.976 | S. cerevisiae deletion strains, locus YPL241C, strain CIN2, stronger effect = lower value 0.994 | S. cerevisiae deletion strains, locus YPL256C, strain CLN2, stronger effect = lower value 0.99 | S. cerevisiae deletion strains, locus YPR119W, strain clb2, stronger effect = lower value 0.995 | S. cerevisiae deletion strains, locus YPR141C, strain kar3, stronger effect = lower value 0.992 | S. cerevisiae deletion strains, locus YPR163C, strain tif3, stronger effect = lower value 0.999 | S. cerevisiae deletion strains, locus YPR167C, strain met16, stronger effect = lower value 0.997 | S. cerevisiae deletion strains, strain wtn01, stronger effect = lower value 0.993 | S. cerevisiae strains, strain wild type, stronger effect = lower value 0.994
